SMILES strings stand for the structures. Results filed as inconclusive are left out. Where a call stands in place of a potency, no number is given. Activity calls are given as the source filed them. The call rests on the fitted dose curve; in most records, active means well fitted inhibition curve with a large enough effect; inconclusive means small, poorly fitted or top-dose-only effect; inactive means no such curve, though single readings can be large or run the other way.
Potency means the concentration at half of the fitted maximal effect.

The experiment in a line: Confirmatory fluorescence-based thiol-reactive (MSTI) qHTS assay for identification of artifact compounds. The settings on record: MSTI thiol-reactivity probe, 1 h; series mostly up to 39.2 µM. Summed up: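 Thiol reactivity read as MSTI fluorescence (Ex/Em 525/598 nm) after 1 h at room temperature in PBS pH 7.4 with 2% DMSO, MSTI 4 uM. Data normalised to Acetyl-MSTI and MSTI control wells, 4-parameter Hill fit.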
For orientation: Quantitative high-throughput screening tests each substance at several concentrations.
`O=C(CSc1nnc(-c2cccc(F)c2)c(-c2cccc(F)c2)n1)NC1CCCCC1`: the Potency entry is “inactive”.

As to `CCOC(=O)C1CCN(c2nc3ccccc3nc2Cl)CC1`, the Potency entry was “inactive”.

Consider `O=C(O)c1c(O)c(O)cc2ccccc12`, for which the Potency result was “inactive”.

As to `Oc1ccc(-c2nc3ccc(Cl)cn3c2Nc2ccc3c(c2)OCO3)cc1`, the Potency is 0.77 µM (active).

`Cc1cc(OC(=O)c2c(C)cc(O)cc2O)cc(O)c1C(=O)O`: the Potency entry is “inactive”.

Turning to `O=C(Nc1nc(-c2ccccc2)cs1)c1ccccc1[N+](=O)[O-]`, the Potency is 2.44 µM (active).

Consider `O=C(/C=C/c1ccc(O)cc1)OC[C@H]1O[C@@H](Oc2c(-c3ccc(O)cc3)oc3cc(O)cc(O)c3c2=O)[C@H](O)[C@@H](O)[C@@H]1O`, for which the Potency result was “inactive”.

Consider `O=C(COc1ccccc1Cl)NCC1(N2CCOCC2)CCCCC1`, for which the Potency result was “inactive”.

Consider `COc1ccc2oc(=O)cc(CN3CCN(C(=O)c4ccccc4F)CC3)c2c1`, for which the Potency entry is “inactive”.

Consider `COc1ccc(CNC(=O)CCc2c(C)nc3c4cccnc4nn3c2C)cc1`, for which the Potency result was “inactive”.

In the case of `Cc1ccc(CN(Cc2ccco2)C(=O)COc2ccc(Cl)cc2Cl)cc1`, the Potency entry was “inactive”.

Turning to `COc1ccc(NC(=O)CSc2nc(-c3ccccc3)nc3c2Cc2c(CO)cnc(C)c2O3)cc1Cl`, the Potency result was “inactive”.

`CCOc1ccc(CNC(=O)c2ccc3nc(CC)c(CC)nc3c2)cc1OC`: the Potency result was “inactive”.

Turning to `O=C(O)Cc1cc(I)c(Oc2cc(I)c(O)c(I)c2)c(I)c1`, the Potency entry was “inactive”.

In the case of `O=C1CCCC2=C1C(c1[nH]ncc1Cl)NC(=NCCc1ccccc1)N2` (stereo unspecified), the Potency entry was “inactive”.

Turning to `COc1ccc(Nc2nc(Nc3ccc(OC)cc3OC)nc(N3CCOCC3)n2)c(OC)c1`, the Potency was 6.12 µM (active).

The record behind these values is PubChem BioAssay AID1845226 (National Center for Advancing Translational Sciences (NCATS), 2023).
